Source: PubChem
LMP1 NFkB inh – EBV LMP1-driven NF-kappaB luciferase reporter inhibitors, primary screen, cell-based, luminescence, single point | actives 0.69% (n = 350,000) | LMP1-induced NF-kappaB luciferase reporter cells | AID 504558, 2011 | inhibition, % at 12.5 µM; in the data active = inhibition above about 41%; inconclusive = no clear call, values can overlap the other calls
N-glyco inh – increase of ERlucT glycosylation luciferase signal, primary screen, N-linked glycosylation inhibitor project, D54 ERlucT cells, luminescence, set 2 | D54 ERlucT glycosylation luciferase reporter, 24 h; percent of 100 nM tunicamycin response | reporter increase, % at 12.5 µM | actives 0.23% (n = 360,000) | AID 588692, 2011;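 active = mean luciferase reporter signal, scaled so untreated is 0 and the glycosylation-blocking control 100, at or above a set limit in every replicate; inconclusive = mean reaches the limit but not every replicate does; inactive = mean below the limit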;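 note: luciferase carries N-glycosylation sites so blocking glycosylation raises the light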
NSD2 inh – NSD2 histone methyltransferase inhibitors, primary screen, biochemical, AlphaScreen, single concentration, set 2 | Histone-lysine N-methyltransferase NSD2 (Homo sapiens), O96028 | NSD2 peptide methylation, 120 min | inhibition, % at 12.5 µM | actives 0.54% (n = 310,000); in the data active = inhibition above about 50%
HIV Env fusion – inhibitors of HIV-1 Env-driven cell-cell fusion, primary screen, HeLa-JRFL effector, CEM21 target cells, luciferase | actives 1.1% (n = 360,000) | inhibition, % at 12.3 µM;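 active = mean replicate inhibition score of at least 50 and every replicate individually at or above 50; inconclusive = only one of the two criteria met; inactive = mean below 50 and not all replicates reaching 50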
PAX8 reporter – inhibitors of PAX8-driven TPO luciferase reporter, primary screen, RMG-I cells, single concentration; AID 652154, 2013; inhibition, % at 12.6 µM; actives 1.2% (n = 360,000); SteadyGlo, 24 h;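 active = mean replicate inhibition at least 60% with every replicate also reaching 60%; inconclusive = only one of the two criteria is met; inactive = mean below 60% and not all replicates reaching 60%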;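 note: luciferase light reporting Pax8 driven TPO promoter activity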
Shn3 inh set2 – reduction of Shn3 3'UTR firefly luciferase signal, primary screen, Schnurri-3 inhibitor project, cell-based, Clone20 osteoblasts, set 2 | Clone20 osteoblast Shn3 3'UTR firefly luciferase, 24 h | inhibition, % at 12.5 µM | actives 0.52% (n = 360,000) | AID 588674, 2011;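 active = mean inhibition of at least 75% with every replicate also reaching 75%; inconclusive = mean inhibition at least 75% but some replicate below; inactive = mean inhibition below 75%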
Numbers stand for hits; i = inactive; ? = inconclusive; nt = no result given; [ ] = remark or other dose. The list is not random: actives were taken first. Their share in the collection is about 2.8%.

SMILES	LMP1 NFkB inh	N-glyco inh	NSD2 inh	HIV Env fusion	PAX8 reporter	Shn3 inh set2
Cc1ccc(/C=C2\C(=O)ON=C2c2ccccc2)o1	i	i	i	i	i	i
CN(/N=C\c1ccc(O)c(O)c1)c1nc(-c2ccccc2)cc(-c2ccccc2)n1	i	i	i	i	i	92
C[C@H]1CCCCO[C@@H](CN(C)Cc2ccncc2)[C@@H](C)CN([C@@H](C)CO)C(=O)c2cc(NC(=O)Nc3ccc(C(F)(F)F)cc3)ccc2O1	nt	nt	nt	i	81.3	nt
C[C@H](CO)N1C[C@H](C)[C@@H](CN(C)Cc2ccccc2)Oc2cc(C#C[C@@H](C)O)ccc2S1(=O)=O	nt	nt	nt	i	nt	nt
c1coc(CNc2c3c(nc4ccccc24)CCC3)c1	i	i	i	75.2	nt	i
C[C@@H]1CN([C@H](C)CO)C(=O)c2cc(C#Cc3cccnc3)cnc2O[C@@H]1CN(C)C	nt	nt	nt	i	nt	nt
O=c1c2cnn(-c3ccccc3)c2nc(-c2cccs2)n1-c1ccc(Br)cc1	42.7	i	i	nt	nt	i
C[C@H](CO)N1C[C@H](C)[C@H](CN(C)Cc2ccc3c(c2)OCO3)OCCCC[C@H](C)Oc2ccc(NC(=O)CCCN(C)C)cc2C1=O	nt	nt	nt	i	i	nt
Oc1[nH]c2ccccc2c1N=NC(=S)N1CCOCC1	i	i	i	nt	nt	nt
CCC(=O)N(C)C[C@@H]1Oc2ncc(-c3ccccc3F)cc2C(=O)N([C@H](C)CO)C[C@H]1C	nt	nt	nt	i	nt	nt
CC1(C)CC(N2CCCCC2)=CC(=[N+]2CCCCC2)C1	i	i	i	i	75	?
CCSc1nnc(NC(=O)c2ccc3ccccc3n2)s1	i	i	i	nt	nt	i
Cc1noc(C)c1S(=O)(=O)N(C)C[C@H]1OCCCC[C@@H](C)Oc2ccc(NS(=O)(=O)c3ccc(F)cc3)cc2C(=O)N([C@@H](C)CO)C[C@@H]1C	nt	nt	nt	i	i	nt
COc1ccc(CN(C)C[C@H]2OCCCC[C@H](C)Oc3ccc(N(C)C)cc3C(=O)N([C@@H](C)CO)C[C@@H]2C)cc1	nt	nt	nt	i	i	nt
Fc1ccc(C(c2nnnn2CCc2ccccc2)N2CCCc3ccccc32)cc1 (stereo not drawn)	i	i	i	90.2	i	i
COc1ccc([N+](=O)[O-])c(S(=O)(=O)c2ccccc2)n1	nt	i	i	i	102.7	i
C[C@@H]1CN([C@H](C)CO)C(=O)c2cc(NC(=O)Nc3ccc4c(c3)OCO4)ccc2O[C@@H](C)CCCCO[C@H]1CN(C)Cc1ccc(Cl)c(Cl)c1	nt	nt	nt	63[16.7 µM]	nt	nt
COc1cc(/C=C/C(=O)c2ccc3c(c2)OCO3)cc(OC)c1OC	i	i	i	nt	nt	i
O=C(NCc1ccccc1)c1c(Cl)nc(Cl)c(Cl)c1Cl	81	?	i	i	i	i
CC1=NN(c2ccc(C)c(C)c2)C(=O)/C1=C\C=C\c1ccc([N+](=O)[O-])o1	i	i	i	i	70.0	94.8
C[C@@H]1CN([C@@H](C)CO)C(=O)c2cccc(NC(=O)Nc3ccccc3)c2O[C@@H]1CN(C)Cc1ccc(C(=O)Nc2ccccc2N)cc1	nt	nt	nt	i	68.3	nt
COc1ccccc1-c1ccc2c(c1)O[C@@H](CN(C)Cc1ccc3c(c1)OCO3)[C@@H](C)CN([C@@H](C)CO)S2(=O)=O	nt	nt	nt	i	66.3	nt
CC(=O)NC(c1ccco1)c1cc(Cl)c2cccnc2c1O (stereo not drawn)	nt	i	i	i	i	i
C[C@@H]1CN([C@H](C)CO)C(=O)c2cc(/C=C/c3ccccc3)cnc2O[C@@H]1CN(C)S(=O)(=O)c1ccccc1	nt	nt	nt	i	nt	nt
C/C=C/c1ccc([C@H]2[C@@H](CO)N(C(=O)CC)C23CN(S(=O)(=O)CC)C3)cc1	nt	nt	nt	nt	i	nt
SMILES	LMP1 NFkB inh	N-glyco inh	NSD2 inh	HIV Env fusion	PAX8 reporter	Shn3 inh set2
CCOC(=O)C1=C(C)N(C[C@@H]2CC[C@@H](Cc3ccc(-c4ccccc4)cc3)O2)C(=O)NC1c1ccc(C(F)(F)F)cc1 (stereo partly drawn)	i	i	nt	67.1	i	i
CON(C)c1nc(OCCNC(=O)OCc2ccc(Cl)cc2C)nc(N(C)C)n1	i	i	i	150.3	i	i
C[C@@H]1CN([C@H](C)CO)C(=O)c2cccc(NC(=O)Nc3ccccc3)c2O[C@H]1CN(C)Cc1ccc(C(=O)Nc2ccccc2N)cc1	nt	nt	nt	i	i	nt
COc1ccccc1S(=O)(=O)c1ccccc1[N+](=O)[O-]	i	i	i	i	i	i
O=C1CN(S(=O)(=O)Cc2ccccc2)C[C@@H]2[C@@H](c3ccc(C#CCC4CCCC4)cc3)[C@@H](CO)N12	nt	nt	nt	nt	98.6	nt
N#Cc1cc2[nH]c3ccccc3c2[n+](-c2ccc([N+](=O)[O-])cc2)c1N	i	28.3	i	i	i	i
COc1ccc(-c2nc3cc(NC(=O)Cc4ccc(OC)c(OC)c4)ccc3o2)cc1	i	i	i	63.4	i	i
Cc1cc(C(=O)CN2C(=O)c3ccccc3S2(=O)=O)c(C)n1C(C)C	70.4	i	i	91.3	71.5	i
Cc1ccc(C(c2cc(Cl)c3cccnc3c2O)N2CCN(C)CC2)cc1 (stereo not drawn)	i	43	nt	nt	nt	i
O=C(/C=C/c1ccccc1)Oc1ccccc1O	nt	nt	i	nt	nt	nt
C[C@@H]1CN([C@H](C)CO)S(=O)(=O)c2ccc(C3=CCCC3)cc2O[C@@H]1CN(C)C(=O)C1CCOCC1	nt	nt	nt	i	i	nt
CCCNC(=O)[C@@H]1[C@@H](CO)[C@@H]2Cn3c(ccc(/C=C/c4ccccc4)c3=O)[C@H]1N2C(C)=O	nt	nt	nt	nt	i	nt
O=S(=O)(NCC1CCCO1)c1cc(Cl)ccc1Br (stereo not drawn)	i	i	i	nt	nt	i
CC(=O)Nc1ccc(NC(=O)CCn2c(=S)oc3ccccc32)cc1	i	i	i	i	i	i
CCCCc1nnc(NC(=O)CCS(=O)(=O)c2ccc(Cl)cc2)s1	i	i	i	nt	76.8	i
C[C@@H](O)C#Cc1ccc2c(c1)O[C@H](CN(C)Cc1ccc(-c3ccccc3)cc1)[C@@H](C)CN([C@@H](C)CO)S2(=O)=O	nt	nt	nt	nt	102.6	nt
CCOC(=O)CSc1nc(CC)nc2ccccc12	i	i	i	nt	nt	i
COc1ccc(-c2ccc3c(c2)[C@@H]2[C@@H](CCN2S(=O)(=O)c2ccc(OC)cc2)[C@H](CO)N3C)cc1	nt	nt	nt	nt	i	nt
